FAS-TE inh: FAS thioesterase (human) inhibition; P49327; recombinant FAS-TE, OMFH fluorogenic substrate, fluorescence endpoint; inhibition, % at 15 µM; 0.67% of 360,000 active; AID 602261;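 active = compounds whose normalised, plate-corrected inhibition of enzyme fluorescence in the single-dose primary screen is 50% or more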
MPTP block: permeability transition pore inhibition; isolated mouse mitochondria, Ca2+ swelling absorbance, 30 min; inhibition, % at 10 µM; 1.4% of 360,000 active;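 active = inhibition of 50% or more, scaled per plate between neutral and stimulator controls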
Myeloid diff MLP: promotes myeloid progenitor differentiation; ER-HoxA9 myeloid progenitors, lysozyme-GFP differentiation, flow cytometry; calls only at 10 µM; 1% of 360,000 active;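 active = normalized GFP-positive differentiation at or above the plate's own cutoff, the solvent-only control mean plus 3 SD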;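 also: cells exposed to compound for four days before flow analysis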
NR3A LBD binder: modulates the human NR3A ligand-binding domain. 2.5% of 340,000 active. Tm shift relative to glycine control, % at 25 µM. NR3A LBD differential scanning fluorimetry, Tm shift; 0% = protein alone, 100% = glycine-bound protein;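 active = melting temperature shift of at least 10% of the positive control shift, at one fixed dose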
rCAG binder: molecules binding r(CAG) RNA repeats; r(CAG) RNA repeat, TO-PRO-1 dye displacement fluorescence; 1.3% of 370,000 active; inhibition, % at 3 µM;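 active = inhibition above the plate cutoff, the mean of all test compounds on that plate plus 3 SD, cut at about 35% in these data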;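 also: higher means more dye released from RNA so lower well fluorescence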
rCAG binder conf: r(CAG) RNA repeat binding, confirmation; 70% of 4,300 active; inhibition, % at 3 µM; TO-PRO-1 dye displacement fluorescence; shares compounds with rCAG binder; AID 652065;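 active = inhibition above a per-plate cutoff, the mean inhibition of sample wells plus 3 SD, cut at about 35% in these data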;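 also: loss of TO-PRO-1 fluorescence as compound displaces dye from 1x1 AA loop RNA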
dCAG dye counter: DNA CAG dye complex inhibition counter-screen; inhibition, % at 3 µM; d(CAG) DNA oligo TO-PRO-1 dye displacement, fluorescence; AID 652068; 94% of 4,300 active; shares compounds with rCAG binder;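 active = inhibition above its plate's cutoff, the mean test-well inhibition plus 3 SD, cut at about 4.8% in these data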;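 also: hits displace the dye from DNA and so lower well fluorescence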
Numbers stand for hits; . = inactive; ? = inconclusive; / = not tested or not shown. A selection: hits, their analogues and other compounds. The true share with any hit is near 5.7%.

SMILES	FAS-TE inh	MPTP block	Myeloid diff MLP	NR3A LBD binder	rCAG binder	rCAG binder conf	dCAG dye counter
Cc1ccc(OCc2nnn(CC(=O)NS(=O)(=O)c3c(C)noc3C)c2-c2ccccc2)cc1	.	.	.	/	61.2	67.4	18.8
CO[C@H]1C=CO[C@@]2(C)Oc3c(C)c(O)c4c(O)c(c(C=NN5CCN(C)CC5)c(O)c4c3C2=O)NC(=O)C(C)=CC=C[C@H](C)[C@H](O)[C@@H](C)[C@@H](O)[C@@H](C)[C@H](OC(C)=O)[C@@H]1C	.	.	.	.	77.5	78.7	48.9
O=C1NN(c2ccc(Cl)c(Cl)c2)C(=O)/C1=C/c1ccc(-c2ccccc2C(=O)O)o1	.	.	.	.	73	67	26
CC(=O)N1CCCN(S(=O)(=O)c2ccc3c(c2)c(=O)n(C)c(=O)n3C)CC1	/	/	/	/	.	/	/
COc1ccc(OC)c(NC(=O)COC(=O)CN(C)S(=O)(=O)c2ccc(C)cc2)c1	.	.	.	.	.	/	/
COCCNC(=O)C1(C)CCCN(Cc2cc3ccccc3o2)C1 (configuration not stated)	.	.	.	/	.	/	/
COc1ccccc1/C=C1\SC(=S)N(NS(=O)(=O)c2ccccc2)C1=O	.	.	.	.	69	69	22
Cc1ccc(NC(=S)NNC(=O)CSc2nc3sc4c(c3c(=O)n2-c2ccccc2)CCCC4)cc1	/	/	/	/	52	59	22
COc1ccc(C(CC(=O)Nc2ccc(F)cc2)c2ccccc2)cc1 (configuration not stated)	.	.	.	.	.	/	/
CCOc1ccc(C(=O)N[C@H](C(=O)Nc2ccc(S(=O)(=O)Nc3nccs3)cc2)C(C)C)cc1	.	.	.	.	47	46	15
O=C(Nc1ccc(S(=O)(=O)Nc2nccs2)cc1)c1cccc(N2C(=O)c3ccccc3C2=O)c1	.	.	.	.	68.9	58.2	23.3
Cc1ccc(-n2cccc2/C=C2/C(=N)N3C(=NC2=O)SN=C3S(C)(=O)=O)cc1Cl	.	.	?	.	89	92	73
O=C(Nc1ccc(C(=O)O)cc1)/C(=C\C=C\c1ccccc1)NC(=O)c1cccc(Br)c1	.	.	.	.	78.0	80.0	51.5
Cc1ccc(S(=O)(=O)NC(=O)Cn2nnc(-c3ccccc3)c2COc2ccc3ccccc3c2)cc1	.	.	.	/	79.9	85.6	49.9
Cc1cc(-c2nc3cccnc3s2)ccc1NS(=O)(=O)c1cccs1	.	.	.	.	50	37	11
O=C(O)c1ccc(Cl)cc1NC(=O)C1CCN(S(=O)(=O)c2cccs2)CC1	.	.	.	/	38.9	41.0	10.1
COc1ccc(/C=N/NC(=O)c2[nH]c3ccc(Br)cc3c2-c2ccccc2)c(C(=O)O)c1OC	.	.	.	.	62.4	77.2	42.9
COc1ccc(-c2csc(C(C#N)=C(O)CSc3nccn3C)n2)cc1OC	.	.	?	.	54.4	.	7.2
Cc1cccc(C(=O)NC(C(=O)Nc2cccc(S(=O)(=O)N3CCCC3)c2)C(C)C)c1 (configuration not stated)	.	.	.	.	.	/	/
CCOc1ccc(N(CC(=O)NC2CCCCC2)C(=O)Cn2nnc(-c3ccc(C)o3)n2)cc1	.	.	/	.	.	/	/
O=C(Oc1ccccc1C(=O)Nc1ccccc1)c1ccccc1Br	.	.	.	.	.	/	/
COc1ccc2[nH]c(=O)c3c(c2c1)OC(C)(C)C=C3	.	.	.	.	.	/	/
COc1ccc(C(=O)Nc2sc(C)c(C)c2CN2CC(C)OC(C)C2)cc1 (configuration not stated)	.	.	.	.	.	/	/
O=[N+]([O-])c1ccccc1S(=O)(=O)Nc1cccc(-c2ccc(N3CCCC3)nn2)c1	.	.	.	.	36.4	.	9.6
O=C(NC1CCCC1)C(c1cccnc1)N(Cc1ccccc1F)C(=O)c1csnn1 (configuration not stated)	.	.	.	.	.	/	/
SMILES	FAS-TE inh	MPTP block	Myeloid diff MLP	NR3A LBD binder	rCAG binder	rCAG binder conf	dCAG dye counter
O=C(O)c1[nH]c2ccccc2c1C(c1c(F)cccc1Cl)c1c(C(=O)O)[nH]c2ccccc12	.	.	.	.	57	.	8.0
CCOC(=O)c1c(NC(=O)c2ccccc2C(=O)O)sc2c1CCCC2	.	.	.	.	55.2	46.3	16.2
CCOC(=O)c1c(NC(=O)C2C3C=CC(C3)C2(C)C(=O)O)sc2c1CCCC2 (configuration not stated)	.	.	.	.	43.3	46.2	15.1
O=C(O)c1cccc(NC(=S)N/N=C/c2ccccc2OCc2cccc(Br)c2)c1	.	.	.	.	77.3	78.8	44.6
COc1ccc(C(=O)Nc2ccccc2C(=O)N/N=C/c2ccco2)cc1	.	.	.	.	.	/	/
CSc1nc2ccccc2n1CC(=O)Nc1ccccc1	.	.	.	.	.	/	/
COc1ccc(-n2c(CSc3ccc(Cl)cc3)n[nH]c2=S)cc1	/	/	/	/	.	/	/
COc1cc(Cl)cc(C(c2c(C(=O)O)[nH]c3ccccc23)c2c(C(=O)O)[nH]c3ccccc23)c1O	.	.	.	22	92	73	38
COc1ccc(NC(=O)CC2C(=O)N(c3cccc(OC)c3)C(=O)N2C(C)C)cc1 (configuration not stated)	.	.	.	.	.	/	/
O=C(Nc1ccccc1C(=O)O)c1cc(S(=O)(=O)N2CCCCC2)c(Cl)cc1Cl	.	.	.	.	70	62	20
Cc1ccc(S(=O)(=O)Nc2nc3ccccc3nc2NCc2ccco2)cc1C	.	.	.	.	47	53	20
CC1=CC(C)(C)NC(=S)N1c1cccc2cc(S(=O)(=O)O)ccc12	.	.	.	.	43	87	58
O=C(O)CNC(=O)c1ccccc1NC(=O)c1ccco1	.	.	.	.	.	/	/
COc1ccc(-c2cc(-c3ccc(Cl)cc3)c(C#N)c(SCC(=O)O)n2)cc1	.	.	.	.	79.7	84.9	55.1
Cc1ccc(-c2c(C(=O)NCC(C)C)oc(=O)c3ccccc23)cc1	/	/	/	/	.	/	/
O=C(CCCSc1ccccc1)Nc1nc(-c2ccco2)c(-c2ccco2)s1	.	.	.	.	73.7	.	14.3
N#CCCN1CCN(S(=O)(=O)c2ccc(S(=O)(=O)N3CCCCCC3)cc2)CC1	.	.	.	.	.	/	/
Cc1cccc(NC(=O)COc2cccc3c2CCN(C)C3=O)c1C	.	.	.	.	.	/	/
COc1ccccc1CCNC(=O)CSc1nc2c([nH]1)c(=O)n(C)c(=O)n2C	/	/	/	/	.	/	/
C(=N\N(Cc1ccccc1)c1ccccc1)/c1cccnc1	.	.	.	.	.	/	/
O=C(c1ccc2c(c1)N(Cc1ccccc1)CCS2)N1CCCCC1	.	.	.	.	.	/	/
CN(c1cccc(NC(=O)CN(c2ccc(F)cc2)S(C)(=O)=O)c1)S(C)(=O)=O	.	.	.	.	.	/	/
CCOC(=O)c1c(N2C(=O)Nc3ccccc3N2O)sc2c1CCCC2	.	.	.	.	37.7	.	6.7

Source: PubChem BioAssay (several laboratories)
